Source: PubChem BioAssay (Tox21)
Values without a mark were called inactive. Records with an inconclusive call do not appear. Where a call stands in place of a potency, no number is given. Active and inactive are the calls of the source. The call rests on the fitted dose curve; in most records, active means well fitted curve in the direction sought with a large enough effect in the repeat runs; inconclusive means weak or mixed curves; inactive means no such curve, though single readings can be large; an effect the other way counts as inactive or inconclusive.

Tests used:
[1] = Human pregnane X receptor (PXR) small molecule agonists, qHTS cell viability counter screen (AID 1346977); further: nearly all actives have a fitted effect of over 50% in size; further: potency means the concentration at half of the fitted maximal effect
How it was run: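 PXR-Luc HepG2 cells (2,000/well, 5% charcoal-stripped FBS) preincubated 5 hr, then exposed to compounds 24 hr at 37 C. Viability read in the same wells by CellTiter-Fluor fluorescence, reagent added at 23 hr, 1 hr incubation.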

[2] = Caspase-3/7 induction in HepG2 cells by small molecules, qHTS assay (AID 1346978); further: nearly all actives have a fitted effect of over 15% in size; further: potency means the concentration at half of the fitted maximal effect
How it was run: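 Wild-type HepG2 cells, 2,000/well, settled 5 hr at 37 C and 5% CO2, then compound-treated for 17 hr; caspase-3/7 activity read by luminescent Caspase-Glo 3/7 after 30 min at room temperature.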

[3] = Caspase-3/7 induction in CHO-K1 cells by small molecules, qHTS cell viability counter screen (AID 1346979); further: nearly all actives have a fitted effect of over 35% in size; further: potency means the concentration at half of the fitted maximal effect
How it was run: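 Wild-type CHO-K1 cells (1,500/well) treated with compound after 5 h plating; after 16 h at 37C, viability read as CellTiter-Fluor fluorescence following 1 h reagent incubation, in the same wells as the caspase read.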

[4] = Caspase-3/7 induction in CHO-K1 cells by small molecules, qHTS assay (AID 1346980); further: nearly all actives have a fitted effect of over 15% in size; further: potency means the concentration at half of the fitted maximal effect
How it was run: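 Wild-type CHO-K1 cells exposed to compounds for 17hr at 37 C, 5% CO2. Caspase-3/7 activity then measured by Caspase-Glo 3/7 luminescence after 30min at room temperature.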

[5] = Caspase-3/7 induction in HepG2 cells by small molecules, qHTS cell viability counter screen (AID 1346981); further: nearly all actives have a fitted effect of over 30% in size; further: potency means the concentration at half of the fitted maximal effect
How it was run: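 Fluorescence read-out of live-cell protease activity (CellTiter-Fluor) after 1 hr with reagent. This was measured in the same wells as the caspase-3/7 luminescence, on HepG2 cells exposed to DMSO-dissolved compounds for 16 hr at 37 C.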

[6] = target: Nuclear receptor subfamily 1 group I member 2 (Homo sapiens) (UniProt O75469); assay: Human pregnane X receptor (PXR) small molecule agonists, qHTS assay (AID 1346982); further: nearly all actives have a fitted effect of over 35% in size; further: potency means the concentration at half of the fitted maximal effect
How it was run: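 HepG2 PXR-Luc reporter line, 5% charcoal-stripped FBS; 5 hr pre-incubation, compound (DMSO) 24 hr at 37 C/5% CO2; ONE-Glo 30 min RT; luminescence read-out.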

[7] = target: Cytochrome P450 2D6 (Homo sapiens) (UniProt P10635); assay: Cytochrome P450 Family 2 Subfamily D Member 6 (CYP2D6) small molecule antagonists: luciferase reporter qHTS assay (AID 1671196); further: nearly all actives have a fitted effect of over 50% in size; further: potency means the concentration at half of the fitted maximal effect
Sequence of Cytochrome P450 2D6 (Homo sapiens) (P10635 whole entry, looked up): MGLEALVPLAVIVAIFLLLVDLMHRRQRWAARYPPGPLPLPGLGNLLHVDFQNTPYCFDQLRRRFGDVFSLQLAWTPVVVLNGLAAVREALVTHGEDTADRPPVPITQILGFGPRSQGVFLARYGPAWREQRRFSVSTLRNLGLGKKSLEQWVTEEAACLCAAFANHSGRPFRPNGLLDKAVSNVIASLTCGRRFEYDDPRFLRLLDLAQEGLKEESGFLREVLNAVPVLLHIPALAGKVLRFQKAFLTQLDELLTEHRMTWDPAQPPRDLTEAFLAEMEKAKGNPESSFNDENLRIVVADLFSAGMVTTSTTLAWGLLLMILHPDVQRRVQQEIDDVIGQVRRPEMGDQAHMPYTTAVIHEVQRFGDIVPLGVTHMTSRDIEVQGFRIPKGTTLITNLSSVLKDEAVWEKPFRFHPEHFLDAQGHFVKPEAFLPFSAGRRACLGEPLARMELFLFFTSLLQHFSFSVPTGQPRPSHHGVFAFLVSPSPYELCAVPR
How it was run: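 Luminogenic proluciferin substrate, CYP2D6 enzyme; 10 min RT preincubation with compound, NADPH regeneration system added, 1 h RT. Stop/detection reagent, 20 min RT, luminescence read (RLU). Signal proportional to CYP activity.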

[8] = target: Nuclear receptor subfamily 1 group I member 2 (Homo sapiens) (UniProt O75469); assay: CYP3A4 induction through human pregnane X receptor (PXR) by small molecules, qHTS assay (AID 1346984); further: nearly all actives have a fitted effect of over 40% in size
How it was run: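 HepG2-derived DPX-2 line carrying PXR plus a CYP3A4-promoter luciferase reporter; cells plated 5 hr, compound-exposed 24 hr at 37C. CYP3A4 activity probed with 3uM (final) Luciferin-IPA for 3hr, then luciferase read after One-Glo.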

[9] = target: Nuclear receptor subfamily 1 group I member 2 (Homo sapiens) (UniProt O75469); assay: Human pregnane X receptor (PXR) activation by small molecules, qHTS assay (AID 1346985); further: nearly all actives have a fitted effect of over 40% in size; further: potency means the concentration at half of the fitted maximal effect
How it was run: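 DPX-2 cells (HepG2 co-transfected with a PXR response element and a CYP3A4-promoter luciferase construct) were seeded at 2,000 per well, rested 5 hr at 37C, then exposed to DMSO-dissolved compounds for 24 hr. Activation was read as luciferase luminescence.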

SMILES	Potency [1]	Potency [2]	Potency [3]	Potency [4]	Potency [5]	activation [6]	Potency [7]	Potency [6]	Potency [8]	Potency [9]	caspase activation [2]	caspase-3/7 activation [4]
C[n+]1cc2c3c(ccc2c2ccc4cc5c(cc4c21)OCO5)OCO3	2.91 µM (active)	3.66 µM (active)	1.03 µM (active)	1.3 µM (active)	5.17 µM (active)	-46.6% [at 19 µM]	6.74 µM (active)	–	–	–	–	–
NNC(=O)c1cccc(C(=O)NN)c1	inactive	inactive	inactive	inactive	inactive	–	–	inactive	–	–	–	–
CNC(=O)c1ccccc1	inactive	inactive	inactive	inactive	inactive	–	–	inactive	–	–	–	–
N#CSc1ccc(N)c([N+](=O)[O-])c1	30.8 µM (active)	inactive	38.8 µM (active)	inactive	54.8 µM (active)	–	–	12.3 µM (active)	–	–	–	–
O=C(Nc1cccc(Cl)c1)OCC#CCCl	54.5 µM (active)	inactive	30.6 µM (active)	inactive	27.3 µM (active)	–	39.9 µM (active)	13.7 µM (active)	–	–	–	–
O=C(c1ccc(F)cc1)C1CCN(CCn2c(=O)[nH]c3ccccc3c2=O)CC1	inactive	inactive	inactive	inactive	inactive	–	–	inactive	–	–	–	–
Clc1ccc2nsnc2c1NC1=NCCN1	inactive	inactive	inactive	inactive	inactive	–	12.3 µM (active)	inactive	inactive	inactive	–	–
CCOC(=O)O[C@]1(C(=O)OCCl)CC[C@H]2[C@@H]3CCC4=CC(=O)C=C[C@]4(C)[C@H]3[C@@H](O)C[C@@]21C	inactive	inactive	inactive	inactive	inactive	–	inactive	5.96 µM (active)	inactive	14.1 µM (active)	–	–
CC[C@H]1O[C@]2(CC[C@@H]1C)C[C@@H]1C[C@@H](C/C=C(\C)C[C@@H](C)/C=C/C=C3\CO[C@@H]4[C@H](O)C(C)=C[C@@H](C(=O)O1)[C@]34O)O2	27.1 µM (active)	30.4 µM (active)	17.1 µM (active)	13.6 µM (active)	42.9 µM (active)	–	–	6.06 µM (active)	–	–	–	–
CCCCCCCCCCCCCCCS(=O)(=O)Oc1ccccc1	inactive	inactive	inactive	inactive	inactive	–	inactive	inactive	–	–	–	–
CCN1/C(=C/C=C/c2sc3ccccc3[n+]2CC)Sc2ccccc21	5.17 µM (active)	–	1.46 µM (active)	–	10.3 µM (active)	29.7% [at 19 µM]	12 µM (active)	–	inactive	inactive	-8.48% [at 19 µM]	0.607% [at 19 µM]
CCCCN(CCCC)C(=O)N(CCCC)CCCC	inactive	inactive	inactive	inactive	inactive	–	–	inactive	–	–	–	–
Oc1cccc(-c2c3nc(c(-c4cccc(O)c4)c4ccc([nH]4)c(-c4cccc(O)c4)c4nc(c(-c5cccc(O)c5)c5ccc2[nH]5)CC4)C=C3)c1	15 µM (active)	inactive	13.3 µM (active)	inactive	13.3 µM (active)	–	–	inactive	–	–	–	–
CO[Si](CCCNc1ccccc1)(OC)OC	inactive	inactive	inactive	inactive	inactive	–	inactive	inactive	–	–	–	–
CC[C@H](c1ccc(O)cc1)[C@@H](CC)c1ccc(O)cc1	inactive	inactive	68.6 µM (active)	inactive	inactive	–	inactive	61.1 µM (active)	inactive	–	–	–
ON=C1CCCC1	inactive	inactive	inactive	inactive	inactive	–	–	inactive	–	–	–	–
CCCCCCCCCCCCc1ccc(O)cc1	30.6 µM (active)	61.1 µM (active)	43.3 µM (active)	54.5 µM (active)	61.1 µM (active)	–	inactive	9.69 µM (active)	–	–	–	–
NC(=O)CC[C@@H]1NC(=O)[C@H](Cc2ccccc2)NC(=O)[C@H](Cc2ccc(O)cc2)NC(=O)CCSSC[C@@H](C(=O)N2CCC[C@H]2C(=O)N[C@@H](CCCN=C(N)N)C(=O)NCC(N)=O)NC(=O)[C@H](CC(N)=O)NC1=O	inactive	inactive	inactive	inactive	inactive	–	inactive	inactive	inactive	inactive	–	–
COC(=O)c1cc(Cl)ccc1OC	inactive	inactive	inactive	inactive	inactive	–	–	inactive	–	–	–	–
Cc1[nH]nc2c1N=C(c1ccccc1Cl)c1cc([N+](=O)[O-])ccc1N2	13.7 µM (active)	17.2 µM (active)	21.7 µM (active)	19.3 µM (active)	19.3 µM (active)	–	–	6.11 µM (active)	–	–	–	–
[Cl][Au]([Cl])[Cl]	13.7 µM (active)	inactive	24.3 µM (active)	inactive	68.6 µM (active)	–	–	–	–	–	–	–
COc1cccc2c1C(=O)c1c(O)c3c(c(O)c1C2=O)C[C@@](O)(C(=O)CO)C[C@@H]3O[C@H]1C[C@H](N)[C@H](O[C@@H]2CCCCO2)[C@H](C)O1	1.68 µM (active)	2.37 µM (active)	6.68 µM (active)	inactive	8.41 µM (active)	–	–	inactive	inactive	–	–	–
